The values that follow come from PubChem BioAssay AID504466 (National Center for Advancing Translational Sciences (NCATS), 2011).

Screen size: about 330,000 compounds; about 4,200 (1.3%) were called active. Roughly 6% stayed inconclusive and do not appear here. The call rests on the fitted dose curve; in most records, active means well fitted activation curve with a large enough effect; inconclusive means small, poorly fitted or top-dose-only effect; inactive means no such curve, though single readings can be large or run the other way. The list comes from a sample in which actives are over-represented; it also holds similar structures and randomly drawn compounds. Entries that show only a call come without a potency.
Potency means the concentration at half of the fitted maximal effect.

The assay is described as follows: qHTS screen for small molecules that induce genotoxicity in human embryonic kidney (HEK293T) cells expressing luciferase-tagged ELG1. Further: nearly all actives have a fitted effect of over 60% in size. The conditions noted are these: HEK293T ELG1-luciferase reporter, luminescence, 16 h; series mostly up to 46 µM. The gist of the method: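 After overnight (16 hr) compound treatment at 37 °C, ELG1-luciferase HEK293T cells were lysed with ONE-Glo; luminescence quantified 30 min later at room temperature.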
Turning to `O=C(Nc1cccc([N+](=O)[O-])c1)c1ccc2c(c1)OCO2`, the Potency entry was “inactive”. With `COc1ccc2oc(-c3cccc(NC(=O)CSc4ccc(Cl)cc4)c3)nc2c1`, the Potency entry was “inactive”. For `O=C(Nc1cccc(NC(=O)c2cccc(F)c2)c1)c1ccccc1`, the Potency entry was “inactive”. For the molecule `COc1cc(OC)cc(C(=O)NC(C(=O)N2CCC2)C(C)C)c1` (centres undefined), the Potency result was “inactive”. For the molecule `O=C(Nc1ncccc1O)c1ccc(S(=O)(=O)N2CCCC2)cc1`, the Potency result is “inactive”. For the molecule `O=C(CNC(=O)c1ccccc1)NCC(=O)OCC(=O)c1ccccc1`, the Potency result was “inactive”.

`Nc1ncnc2c1ncn2[C@@H]1O[C@H](CNCc2cccn2-c2nccs2)[C@@H](O)[C@H]1O`: the Potency result was “inactive”. As for `CN(C(=O)c1cccc(NC(=O)Cc2cccc([N+](=O)[O-])c2)c1)C1CCCCC1`, the entry is “inactive”. The same measure for `CCn1c(SCC(=O)Nc2ccc3c(c2)OCCO3)nnc1C(C)C`: “inactive”. Regarding `Cc1ccccc1NC(=O)NNC(=O)OC(C)(C)C`, the Potency result was “inactive”. `O=C(Nc1cc(S(=O)(=O)N2CCCCC2)ccc1Cl)C1COc2ccccc2O1` (centres undefined): the Potency entry is “inactive”. As for `C[C@H]1CN([C@@H](C)CO)C(=O)Cc2cc(NS(C)(=O)=O)ccc2O[C@@H]1CN(C)CC1CC1`, the entry is “inactive”; as for `O=C(/C=C/c1ccc2c(c1)OCO2)NCc1cn2cc(Cl)ccc2n1`, “inactive”.

Regarding `O=C(CSc1nnc2ccccn12)c1ccccc1`, the Potency is 11.6 µM (active). Regarding `O=C(c1cc(-c2ccc(O)cc2)on1)N1CCOCC1`, the Potency was 4.61 µM (active).

With `O=C(Nc1cccc(S(=O)(=O)N2CCCCC2)c1)c1ccc2c(c1)OCO2`, the Potency entry is “inactive”.

As to `Nc1c(-c2ccc(F)cc2)cnc2ncnn12`, the Potency entry was “inactive”.

As to `COc1ccc(-c2noc(CNC(=O)C(C)Oc3ccccc3)n2)cc1` (centres undefined), the Potency entry was “inactive”. On to `O=C(OCCN1C(=O)c2ccccc2C1=O)Oc1ccccc1`, for which the Potency result is “inactive”. As to `COc1cc(OC)cc(-c2sc3ccc(OC)cc3c2-c2ccc3cc[nH]c3c2)c1`, the Potency result is “inactive”. As for `Cc1cccc(NC(=O)COc2ccccc2C)n1`, the figure is 18.4 µM (active); as for `COc1cccc(OCC(=O)Nc2ccccc2C(N)=O)c1`, 5.17 µM (active); as for `COc1ccc(-c2cc(C(=O)NCCCn3ccnc3)no2)cc1`, “inactive”. Take `Cc1cccc(C)c1OC(=O)CSc1nnc(-c2ccccc2)o1`: the Potency entry was “inactive”. The same measure for `COc1cc(OC)c(C(=O)NNC(=O)c2ccccc2-n2cccc2)cc1OC`: “inactive”; for `O=C(COC(=O)c1ccc(F)c(S(=O)(=O)N2CCOCC2)c1)NCc1ccc2c(c1)OCO2`: “inactive”. The same measure for `Cc1ccc(S(=O)(=O)NCCC(=O)Nc2cccc(S(N)(=O)=O)c2)cc1C`: “inactive”. Regarding `Cc1cccc(C)c1-n1c(C)cc(/C=C2\C(=O)NN(c3ccccc3)C2=O)c1C`, the Potency entry was “inactive”. The same measure for `CC(=O)Nc1ccc(/C=N/NC(=O)c2cccs2)cc1`: 16.4 µM (active); for `O=C(COC(=O)c1ccc2c(c1)OCCO2)NCc1ccccc1Cl`: “inactive”.

Turning to `Cc1ccc(OCC(=O)Nc2ccc(-c3nc4ncccc4o3)cc2)cc1`, the Potency entry was “inactive”. For `N/C(=N\OC(=O)Cc1ccc([N+](=O)[O-])cc1)c1ccccn1`, the Potency result is “inactive”. As for `CSCC[C@H](NC(=O)OC(C)(C)C)C(=O)N/N=C/c1cc2ccc(C)cc2nc1Cl`, the entry is “inactive”. As to `CSc1ccc(C#N)cc1NC(=O)c1cccc(Cl)c1`, the Potency result was “inactive”. Turning to `CCN([C@H](CO)C(C)C)S(=O)(=O)c1ccccc1Br`, the Potency result is “inactive”.

As to `NC(=O)c1c(NC(=O)c2ccccc2)sc2c1CCCC2`, the Potency is 8.2 µM (active).

Regarding `Brc1ccccc1/C=N/Nc1nc2ccccc2o1`, the Potency is 11.6 µM (active). For `COc1cccc(C(=O)Nc2cccnc2)c1OC`, the Potency result was “inactive”. The same measure for `COc1ccc(-n2cnc3cc(C(=O)NC4CCCC4)ccc32)cc1`: “inactive”. The same measure for `COc1ccc(CCNC(=O)COC(=O)c2ncc(Cl)c(Cl)c2Cl)cc1OC`: “inactive”; for `C[C@]12c3[nH]c4ccc(Cl)cc4c3CCN1C(=O)[C@@H](CC(=O)NCCCn1ccnc1)C[C@@H]2C(=O)N1CCOCC1`: “inactive”.

`O=C(CSCc1ccc(Cl)cc1)N1CCN(Cc2ccc3c(c2)OCO3)CC1`: the Potency result was “inactive”.

With `O=C(NCc1cccnc1)c1cccc(-c2cc3ccccc3oc2=O)c1`, the Potency result is “inactive”. The same measure for `CCCCNc1c(-c2ccc(OC)c(Sc3ccc(OC)cc3)c2)nc2ccc(Cl)cn12`: “inactive”.

Regarding `COc1ccc(-c2noc(CCC(=O)N3CCN(c4cccc(C)c4)CC3)n2)cc1`, the Potency entry was “inactive”. As to `Nc1ncnc2c1ncn2[C@@H]1O[C@H](CNS(=O)(=O)c2ccc(-c3ccno3)s2)[C@@H](O)[C@H]1O`, the Potency entry is “inactive”. The same measure for `Cc1ccc(OCCCC(=O)N2CCOCC2)c(C)c1`: 20.6 µM (active). On to `COc1ccc(C(=O)CC(=O)c2ccc(C)cc2)c(O)c1`, for which the Potency entry was “inactive”.

In the case of `O=C(O)c1ccccc1C(=O)Nc1nc(-c2ccccc2)cs1`, the Potency result was “inactive”. For the molecule `CCOC(=O)N1CCN(C(=O)COc2ccc3oc4c(c3c2)CCCC4)CC1`, the Potency result is “inactive”. Turning to `COc1ccc(C(=O)NC(=S)Nc2ccc(Cl)cn2)cc1OC`, the Potency entry was “inactive”. As for `COc1ccc(Nc2nnc(C)c3ccccc23)cc1`, the entry is “inactive”; as for `CC[C@]12c3[nH]c4cc(CCC(=O)N(C)C)ccc4c3CCN1C(=O)[C@@H](CC(=O)NCCCn1ccnc1)C[C@@H]2C(=O)N1CCN(C(=O)C2CC2)CC1`, “inactive”. As for `C/C(=N\NC(=O)Cc1ccc(Br)cc1)c1cccnc1`, the Potency result was “inactive”. Turning to `O=C(Nc1ccn(Cc2ccccc2F)n1)c1ccc(COc2ccc(Cl)cc2Cl)o1`, the Potency result is “inactive”. With `COc1ccc(/C=N/Nc2ccccc2C(=O)O)cc1`, the Potency is 1.3 µM (active).

On to `CCCC(CNC(=O)COC(=O)C1=NNC(=O)CC1)c1ccc(Cl)cc1Cl` (centres undefined), for which the Potency result was “inactive”. With `CC(C)c1nc2cc(C(=O)NC(C)c3cnn(C)c3)ccc2o1` (centres undefined), the Potency result was “inactive”. The same measure for `COc1cc(C2CC(=O)Oc3cc(OC)c(OC)c(OC)c32)cc(OC)c1OC` (centres undefined): “inactive”; for `O=C(Nc1cccnc1)c1cc(Cl)ccc1Cl`: “inactive”; for `Oc1cccc2ccc(/C=C/c3ccc(Br)s3)nc12`: 20.6 µM (active). The same measure for `COc1cc(C(=O)NC2CCN(C)CC2)ccc1Nc1ncc2c(n1)N(C1CCC(O)CC1)CCC(=O)N2C` (centres undefined): “inactive”; for `N#Cc1ccccc1NC(=O)c1cccc(COc2ccc(Cl)cc2Cl)c1`: 0.461 µM (active); for `O=C(Nc1ccccc1N1CCN(C(=O)c2ccccc2)CC1)c1ccc2c(c1)OCO2`: “inactive”. The same measure for `Cc1cc(C(C)(C)C)n2nc(C)c(-c3ccccc3)c2n1`: “inactive”; for `O=C(COC(=O)COc1cc(Cl)c(Cl)cc1Cl)NC1CC1`: “inactive”; for `O=C(CSC(=S)N1CCOCC1)c1ccccc1`: 2.06 µM (active).

With `COc1cccc(/C=C2\C=C(c3ccc(C)cc3)OC2=O)c1OC(C)=O`, the Potency entry is “inactive”.

Take `Cc1ccc(SCCC(=O)Nc2cc(C)on2)cc1`: the Potency entry is “inactive”. On to `C[C@H](CO)N1C[C@H](C)[C@H](CN(C)CC2CC2)Oc2ccc(NC(=O)CCN3CCOCC3)cc2C1=O`, for which the Potency entry was “inactive”. Consider `COc1cc(/C=N/N2CCN(c3ccccc3)CC2)ccc1OC(C)=O`, for which the Potency entry was “inactive”. As for `CCCCC[C@@H]1C=C(C(=O)O)[C@H](c2ccc(C#N)cc2)N1S(=O)(=O)c1ccc(C)cc1`, the entry is “inactive”; as for `CCCCC(=O)Nc1ccc(C(=O)Nc2cc(C(F)(F)F)ccc2Cl)cc1`, “inactive”. Take `O=C(CN1C(=O)NC2(CCCCCC2)C1=O)NCc1ccc(F)cc1`: the Potency result is “inactive”.

`COC(=O)c1cc(OC)c(OC)cc1NC(=O)CSc1ccc(C)cc1`: the Potency entry was “inactive”. As for `COc1cc(/C=N\Nc2nc(-c3cccs3)c(NC(C)=O)s2)ccc1O`, the entry is “inactive”; as for `CC1CCCCC12NC(=O)N(CC(=O)OCc1c(F)cccc1Cl)C2=O` (centres undefined), “inactive”; as for `Cc1noc(C)c1COc1ccc(C(=O)NCCOc2ccccc2)cc1`, “inactive”. The same measure for `O=C(NCCc1ccco1)c1ccc(OCc2cn3ccccc3n2)cc1`: “inactive”; for `CCC(=O)Nc1ccc2nn(-c3ccc(F)cc3)nc2c1`: 1.46 µM (active); for `CCn1c(SCc2ccccc2)nc2cc(OC)c(OC)cc2c1=O`: “inactive”.

As for `c1ccc2c(CCN3CCNC[C@H]3Cc3cccc4ccccc34)cccc2c1`, the Potency result was “inactive”. Take `O=C(Nc1ccc2c(c1)OCCO2)c1cnccn1`: the Potency was 5.8 µM (active). As to `COc1ccccc1CNS(=O)(=O)c1ccc(C)cc1`, the Potency entry was “inactive”. As for `Cn1c(=NC(=O)c2cnccn2)sc2ccccc21`, the figure is 8.2 µM (active). As for `CC(C)(C)OC(=O)C[C@@H]1C/C=C\C[C@@H](CC(=O)N[C@H](CO)Cc2ccccc2)C(=O)NC[C@@H](c2ccccc2)OC1=O`, the entry is “inactive”. As for `Cc1cc(Cl)c(S(=O)(=O)N(C)C)cc1OCC(N)=O`, the entry is “inactive”; as for `CCc1ccc(NC(=O)N2CCN(c3ccccc3)CC2)cc1`, “inactive”.

Turning to `Cc1ccc(S(=O)(=O)NC[C@H]2O[C@@H](n3cnc4c(N)ncnc43)[C@H](O)[C@@H]2O)s1`, the Potency result was “inactive”. On to `CC(C)c1ccc(C(=O)NCCCc2ccccc2)cc1`, for which the Potency was 18.4 µM (active). `Cc1ccc(C2(C)NC(=O)N(CC(=O)N3CC(=O)Nc4ccccc43)C2=O)cc1` (centres undefined): the Potency entry is “inactive”.

With `O=C(COC(=O)c1cccc(Cl)c1)NC(=O)NCc1ccccc1`, the Potency entry is “inactive”. With `CCOc1ccc2nc(C(=O)N3CCCC(C)C3)sc2c1` (centres undefined), the Potency is 10.3 µM (active).

In the case of `O=C1c2cccc3c([N+](=O)[O-])ccc(c23)C(=O)N1CC1CCCO1` (centres undefined), the Potency is 20.6 µM (active).

As for `CCOC(=O)COc1cc(O)c2c(=O)cc(-c3ccccc3)oc2c1`, the Potency result was “inactive”.

Consider `CCc1c(C)sc(NC(=O)c2cccs2)c1C(N)=O`, for which the Potency was 18.4 µM (active). The same measure for `CC(C)N(C(=O)[C@H]1C[C@H](CC(=O)NCCC2=CCCCC2)C(=O)N2CCc3c([nH]c4cc(CCC(=O)N(C)C)ccc34)[C@]12C)C(C)C`: “inactive”.

`Cc1noc(C)c1NC(=O)Nc1cccc2c1O[C@H](CN(C)C(=O)Nc1ccccc1)[C@@H](C)CN([C@H](C)CO)C2=O`: the Potency entry is “inactive”. As for `Cc1c(NC(=O)C(C)OC(=O)c2ccccc2O)c(=O)n(-c2ccccc2)n1C` (centres undefined), the entry is “inactive”.
